Measured values reported in PubChem BioAssay (NCI).
About 79,000 compounds went through this panel and 15% of them were active in at least one assay; those are over-represented in the sample as a whole. Unmarked numbers belong to inactive results. Activity calls are given as the source filed them. Cut-off read from the data, not from the text of the source: active = growth inhibition above about 70%; inactive = the rest.

Experiment: NCI Yeast Anticancer Drug Screen. Data for the wt1 strain (AID 149);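 note: 0% = growth of vehicle-treated wt1 cultures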
Conditions: S. cerevisiae wt1 strain (SPY 50644) growth inhibition, stronger effect = higher value
Method: Growth inhibition of yeast strains with defined genetic alterations is measured as a screen for potential anti-cancer activity. Selected strains with alterations in DNA damage repair or cell cycle control were exposed to compounds and growth inhibition was measured relative to vehicle treated controls. The strain used in this assay is wt1

Cc1c2ccccc2cc2ccccc12
growth inhibition (at 1.2 µM): -2% | growth inhibition (at 3.7 µM): 1% | growth inhibition (at 11.0 µM): 24% | growth inhibition (at 33.0 µM): 93% (active) | growth inhibition (at 100.0 µM): 98% (active)

CCCCCCCCCCCCCCCCP(=O)(O)OP(=O)(O)OCC1OC(n2ccc(N)nc2=O)C(O)C1O (stereo not given)
growth inhibition (at 1.2 µM): 3% | growth inhibition (at 3.7 µM): 4% | growth inhibition (at 11.0 µM): 6% | growth inhibition (at 33.0 µM): 3% | growth inhibition (at 100.0 µM): 3%

[N-]=[N+]=C1C(Cl)=C(Cl)C(Cl)=C1Cl
growth inhibition (at 1.2 µM): -3% | growth inhibition (at 3.7 µM): -2% | growth inhibition (at 11.0 µM): 44% | growth inhibition (at 33.0 µM): 97% (active) | growth inhibition (at 100.0 µM): 99% (active)

O=C(Nc1cc(Cl)ccc1Cl)C(Cl)(Cl)Cl
growth inhibition (at 1.2 µM): 0% | growth inhibition (at 3.7 µM): 2% | growth inhibition (at 11.0 µM): 4% | growth inhibition (at 33.0 µM): 6% | growth inhibition (at 100.0 µM): 6%

Oc1ccc(Cl)cc1Cc1ccccc1
growth inhibition (at 1.2 µM): -41% | growth inhibition (at 3.7 µM): -11% | growth inhibition (at 11.0 µM): 60% | growth inhibition (at 33.0 µM): 99% (active) | growth inhibition (at 100.0 µM): 99% (active)

CC(C)(C)c1cc([N+](=O)[O-])cc([N+](=O)[O-])c1O
growth inhibition (at 1.2 µM): -16% | growth inhibition (at 3.7 µM): -23% | growth inhibition (at 11.0 µM): -7% | growth inhibition (at 33.0 µM): 12% | growth inhibition (at 100.0 µM): 38%

Oc1cccnc1[Se]
growth inhibition (at 1.2 µM): -2% | growth inhibition (at 3.7 µM): -3% | growth inhibition (at 11.0 µM): -4% | growth inhibition (at 33.0 µM): 46% | growth inhibition (at 100.0 µM): 99% (active)

O=C(O)C1C2C=CC(C2)C1c1ccccc1 (stereo not given)
growth inhibition (at 1.2 µM): -3% | growth inhibition (at 3.7 µM): -1% | growth inhibition (at 11.0 µM): -3% | growth inhibition (at 33.0 µM): -9% | growth inhibition (at 100.0 µM): 1%
